According to PubChem BioAssay (EPA / NIEHS):
Active and inactive are the calls of the source. How the source made its calls: active means hit-call score of the fitted dose curve at least 0.9, where 1 is the maximum; inactive means score below 0.9.

What was measured:
[1] = read-out: Urokinase-type plasminogen activator receptor (uPAR), PLAUR (gene 5329); test: BSK_4H_uPAR: BioMAP Diversity Plus: 4H Assay for Urokinase-type plasminogen activator receptor (uPAR) Biomarker Activity (AID 2283030); details: primary human endothelial cells (HUVEC); actives raise or lower the signal
Summary of the method: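 Chemicals are dosed onto human vascular endothelial primary cells (umbilical vein). After 24 h, uPAR is read by ELISA. Gain or loss of signal is fitted relative to DMSO.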

[2] = read-out: Vascular endothelial growth factor receptor 2 (Homo sapiens) (UniProt P35968); test: BSK_4H_VEGFRII: BioMAP Diversity Plus: 4H Assay for Vascular endothelial growth factor receptor 2 (VEGFR2) Biomarker Activity (AID 2283031); details: primary human endothelial cells (HUVEC); actives raise or lower the signal;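 on AC50: cell-surface VEGFR2 protein level quantified by ELISA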
Summary of the method: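 VEGFRII levels on human vascular endothelial primary cells were determined by ELISA at 24 hours post-dosing, with gain- or loss-of-signal fitted against DMSO controls.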

[3] = read-out: Human Leukocyte Antigen - DR isotype (HLADR), HLA-DRA (gene 3122); test: BSK_BE3C_HLADR: BioMAP Diversity Plus: BE3C Assay for Human Leukocyte Antigen - DR isotype (HLADR) Biomarker Activity (AID 2283032); details: primary human bronchial epithelial cells; actives raise or lower the signal
Summary of the method: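 Human primary bronchial epithelial cells (BE3C system) exposed to compound for 24 hours; cell-surface HLA-DR measured by ELISA, fitted bidirectionally relative to DMSO. Total protein by SRB in parallel cultures tracked cytotoxicity.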

[4] = read-out: Vascular cell adhesion molecule 1 (VCAM1), VCAM1 (gene 7412); test: BSK_4H_VCAM1: BioMAP Diversity Plus: 4H Assay for Vascular cell adhesion molecule 1 (VCAM1) Biomarker Activity (AID 2283033); details: primary human endothelial cells (HUVEC); actives raise or lower the signal
Summary of the method: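 Primary human umbilical vein endothelial cells, 4H stimulation system, treated for 24 h; cell-surface VCAM-1 quantified by ELISA. Bidirectional fitting against DMSO; cytotoxicity tracked by SRB total-protein staining in parallel cultures.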

[5] = read-out: Interferon-gamma inducible Protein 10 (IP10), CXCL10 (gene 3627); test: BSK_BE3C_IP10: BioMAP Diversity Plus: BE3C Assay for Interferon-gamma inducible Protein 10 (IP10) Biomarker Activity (AID 2283034); details: primary human bronchial epithelial cells; actives raise or lower the signal
Summary of the method: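 Primary human bronchial epithelial cells, with IP-10 measured by ELISA 24 hours after chemical dosing. Bidirectional fit against DMSO; cytotoxicity checked by SRB total protein staining in parallel cultures.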

[6] = read-out: Monokine induced gamma interferon (MIG), CXCL9 (gene 4283); test: BSK_BE3C_MIG: BioMAP Diversity Plus: BE3C Assay for Monokine induced gamma interferon (MIG) Biomarker Activity (AID 2283035); details: primary human bronchial epithelial cells; actives raise or lower the signal
Summary of the method: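 ELISA read-out of MIG in human lung bronchial epithelial primary cultures, 24 h post-dosing. Bidirectional curve fit vs DMSO baseline.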

[7] = read-out: Plasminogen activator inhibitor-1 (PAI1), SERPINE1 (gene 5054); test: BSK_BE3C_PAI1: BioMAP Diversity Plus: BE3C Assay for Plasminogen activator inhibitor-1 (PAI1) Biomarker Activity (AID 2283037); details: primary human bronchial epithelial cells; actives raise or lower the signal
Summary of the method: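 Primary human bronchial epithelial cells (BE3C system) exposed 24 h; PAI-1 quantified by ELISA. Parallel sulforhodamine B staining of total protein flags cytotoxicity. Bidirectional fit versus DMSO.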

[8] = read-out: Urokinase-type plasminogen activator receptor (uPAR), PLAUR (gene 5329); test: BSK_BE3C_uPAR: BioMAP Diversity Plus: BE3C Assay for Urokinase-type plasminogen activator receptor (uPAR) Biomarker Activity (AID 2283039); details: primary human bronchial epithelial cells; actives raise or lower the signal
Summary of the method: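 Primary human bronchial epithelial cells dosed for 24 h; uPAR quantified by ELISA with bidirectional fitting against DMSO. Overt cytotoxicity assessed in parallel cultures by SRB total-protein staining (0.1% SRB, 560 nm).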

[9] = read-out: urokinase plasminogen activator (uPA), PLAU (gene 5328); test: BSK_BE3C_uPA: BioMAP Diversity Plus: BE3C Assay for urokinase plasminogen activator (uPA) Biomarker Activity (AID 2283038); details: primary human bronchial epithelial cells; actives raise or lower the signal;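 further: uPA protein level quantified by ELISA in cell cultures; uPA read one day after compound addition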
Summary of the method: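 Measured by ELISA: uPA from human primary bronchial epithelial cells 24 h after chemical treatment. Values derive from bidirectional curve fitting with DMSO serving as negative control. Total protein by SRB staining in parallel wells flagged overt cytotoxicity.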

[10] = read-out: Transforming growth factor beta 1 (TGFb1), TGFB1 (gene 7040); test: BSK_BE3C_TGFb1: BioMAP Diversity Plus: BE3C Assay for Transforming growth factor beta 1 (TGFb1) Biomarker Activity (AID 2283036); details: primary human bronchial epithelial cells; actives raise or lower the signal
Summary of the method: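 Primary human bronchial epithelial cells dosed with chemical; TGF-b1 measured by ELISA 24 h after dosing. Bidirectional curve fitting against DMSO negative control; SRB total-protein staining in parallel cultures gauged cytotoxicity.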

Measured: AC50

Cc1cc(-c2ccc(N)c(C)c2)ccc1N
not listed: [9] | [10]
inactive: all other assays above

CCOP(=S)(OCC)SCSC(C)(C)C
not listed: [10]
inactive: all other assays above

Sc1ccccc1
not listed: [9] | [10]
inactive: all other assays above

CCCN(CCC)N=O
not listed: [10]
inactive: all other assays above

CCC(C)(c1ccc(O)cc1)c1ccc(O)cc1
active: [1] 34.8 µM | [3] 24.5 µM | [5] 28.9 µM
not listed: [4] | [9]
inactive: all other assays above

Oc1ccc(Cl)cc1Cl
not listed: [10]
inactive: all other assays above

Nc1ccc(-c2ccc(N)cc2)cc1
not listed: [9] | [10]
inactive: all other assays above

Cc1cccc([N+](=O)[O-])c1
not listed: [2] | [9] | [10]
inactive: all other assays above

CC(c1ccc(O)cc1)(c1ccc(O)cc1)c1ccc(O)cc1
active: [1] 30.8 µM | [3] 2.08 µM | [4] 24 µM | [5] 2.57 µM | [6] 2.2 µM | [7] 3.29 µM | [8] 2.4 µM
inactive: [2]

CCCCCCCCOC(=O)c1ccccc1C(=O)OCCCCCCCC
active: [1] 3.7 µM
not listed: [10]
inactive: all other assays above

O=C(O)C(F)(F)C(F)(F)C(F)(F)C(F)(F)C(F)(F)F
not listed: [10]
inactive: all other assays above

CCC(=O)O[C@H]1CC[C@H]2[C@@H]3CCC4=CC(=O)CC[C@]4(C)[C@H]3CC[C@]12C
inactive: [5] | [6] | [7] | [8]
active: [1] 30.3 µM | [2] 28 µM | [3] 32.9 µM | [4] 37.4 µM

COc1ccc(O)c(C(C)(C)C)c1
not listed: [9] | [10]
inactive: all other assays above

CCCCCCCCCC[N+](C)(C)CCCCCCCCCC
active: [1] 6.83 µM | [2] 2.01 µM | [3] 4.45 µM | [5] 5.48 µM | [6] 8.77 µM | [10] 5.35 µM | [7] 3.71 µM | [8] 5.55 µM

ClC(Cl)=C(c1ccc(Cl)cc1)c1ccc(Cl)cc1
active: [1] 32.8 µM | [2] 34.9 µM | [4] 28.6 µM
not listed: [9] | [10]
inactive: all other assays above

CC(C)(O)C(=O)Nc1ccc([N+](=O)[O-])c(C(F)(F)F)c1
active: [5] 24.6 µM
not listed: [9] | [10]
inactive: all other assays above
